# Reference: PubChem BioAssay (NCI)
# Compounds without any hit were thinned out: in the full panel of roughly 83,000, 20% have a hit.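 The test compound was applied at a single concentration to cells in 96-well plates for 48 hours, and percent growth was recorded.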 Unmarked numbers belong to inactive results. Calls of active or inactive are those of the source.
# Tested on: T-47D breast
# Assay: NCI-60 one-dose screen, 48 h (100 = growth as untreated, 0 = no growth, -100 = all killed)
# Details: 10 µM unless noted
# Description: Growth inhibition of the T-47D human tumor cell line is measured as a screen for anti-cancer activity. Cells are grown in 96 well plates and exposed to the test compound for 48 hours. Compounds are tested at a single concentration, which is 10^-5 M for most compounds. The reported endpoint is percent growth (GI% or GIPRCNT), where numbers from 0 - 100% represent growth inhibition, and numbers from -100% - 0 represent cell death. For example, a value of 40 represents 60% growth inhibition. A value of 0 means no net growth occurred over the course of the experiment. A value of -40 indicates 40% of cells at the beginning of the experiment died by the end of the experiment. A value of -100 means all cells are dead at the end of the experiment.
# NCI-60 Human Tumor Cell Lines Screen was performed using the standard one-dose NCI protocol, which is described in more detail at https://dtp.cancer.gov/discovery_development/nci-60/default.htm.
# Compounds with GIPRCNT values below 10 were considered active. Activity score was based on GIPRCNT using the following formula: […]
# Score is 0 for GIPRCNT values of 100 or above, 50 for GIPRCNT values of 0, and 100 for GIPRCNT values of -100.
row,SMILES,growth
1,CCCC(=O)N1CCCCC1CC (stereo not given),110%
2,Cn1c(=O)c2c(ncn2CC(=O)Nc2ccc(S(N)(=O)=O)cc2)n(C)c1=O,93.2%
3,Cc1nn2c(-c3nc4cc(Cl)c(Cl)cc4[nH]3)c(-c3ccc(F)cc3)nc2s1,-0.149% (active)
4,Cn1cc(-c2nc(-c3c[nH]c4ncccc34)cs2)c2cc(F)ccc21,24.3%
5,Cc1nc([P+](c2ccccc2)(c2ccccc2)c2ccccc2)c(Sc2sc(-c3ccccc3)nc2[P+](c2ccccc2)(c2ccccc2)c2ccccc2)o1,4.85% (active)
6,CN(CSc1ccc(Cl)cc1)c1ccc(CSc2ccc(Cl)cc2)cc1,48.6%
7,COC(=O)[C@]12CC[C@@H](C)[C@H](C)[C@@H]1C1=CC[C@@H]3[C@@]4(C)C(c5ncon5)=C[C@@](C)(CO)C4=CC[C@@]3(C)[C@]1(C)CC2,-0.698% (active)
8,Cc1cc(N2CCN(C)CC2)nc(N(CCNc2ccnc3cc(Cl)ccc23)Cc2ccco2)n1,40.4%
9,COc1ccc(C2NC(=O)Nc3ccccc32)c(OC)c1 (stereo not given),91.4%
10,CC1(C)c2ccccc2C(=O)C1(Br)Cc1ccccc1 (stereo not given),60.6%
11,COc1ccccc1CNc1nc(N)nc2[nH]c3ccc(O)cc3c12,32.1%
12,CCOC(=O)C1OC1(c1ccccc1)c1ccccc1 (stereo not given),110%
13,C=C(C)[C@@H]1CC[C@]2(C)CC[C@]3(C)[C@H](CC[C@@H]4[C@@]5(C)CCCNC(C)(C)[C@@H]5CC[C@]43C)[C@@H]12,76%
14,C/C(=N\NC(=O)C(C)SC(C)C(=O)N/N=C(\C)c1cccnc1)c1cccnc1 (stereo not given),104%
15,Cc1ccc(S(=O)(=O)Nc2ccc(-c3cc(-c4cccc(F)c4)c(C#N)c(=O)[nH]3)cc2)cc1,41.9%
16,CCN1CCN(C(=O)[C@]23CCC(C)(C)C[C@H]2C2=CC[C@@H]4[C@@]5(C)CC/C(=N/O)C(C)(C)[C@@H]5CC[C@@]4(C)[C@]2(C)CC3)CC1,36.6%
17,CC(C)(C)c1ccc(OCCCCCCCN2CCNCC2)cc1,6.54% (active)
18,COc1cc2c(cc1OC)C(=O)/C(=C/c1cc(-c3ccc4c(c3)OCO4)n[nH]1)C2,-4.12% (active)
19,Cn1cc(-c2csc(-c3c[nH]c4ccccc34)n2)c2cccnc21,27.2%
20,CC(C)(C)c1[nH]nc2c1C(c1cc3ccccc3[nH]c1=O)Nc1cc(C(=O)OCc3ccccc3)ccc1N2 (stereo not given),36.7%

row,SMILES,growth
1,C=C(C)[C@@H]1CC[C@]2(C(=O)OC)CC[C@]3(C)[C@H](CC[C@@H]4[C@@](C)(CC/C(N)=N/O)[C@H](C(=C)C)CC[C@]43C)[C@@H]12,91%
2,COc1ccc2c(c1)c1nc3cc(C)c(C)cc3nc1n2CCN(C)C,25.3%
3,Clc1ccccc1-c1nc(Nc2nc3ccccc3s2)nc(C(Cl)(Cl)Cl)n1,38.7%
4,C/C(Cc1ccc(Cl)cc1)=C(/c1ccc(Cl)cc1)c1ccc(OCCN2CCCC2)cc1,66.3%
5,Nc1c(C(=O)Nc2cccc(Cl)c2)sc2ncc(Cl)cc12,49.6%
6,CCc1ccccc1NC(=O)c1sc2nc3c(cc2c1N)CCCC3,34.6%
7,Cc1ccc(C)c2c1CCC2C(C)C (stereo not given),91.2%
8,CC1(C)C(=O)CC[C@]2(C)[C@H]3C(=O)C=C4[C@@H]5C[C@@](C)(C(=O)NCCNCCN)CC[C@]5(C)CC[C@@]4(C)[C@]3(C)CC[C@@H]12,82%
9,c1ccc(-c2nc(Nc3ccc(-c4nc5ccccc5[nH]4)cc3)nc(N3CCOCC3)n2)cc1,-62.3% (active)
10,COc1ccc(C(=O)/C=C/c2cc(-c3cc(OC)c(OC)c(OC)c3)n[nH]2)cc1OC,-2.5% (active)
11,Cn1cc(-c2nc(-c3c[nH]c4ncccc34)cs2)c2cc(Br)ccc21,84%
12,COc1cccc(NC(=O)c2sc3nc4c(cc3c2N)C(=O)CCC4)c1,51.9%
13,O=C1c2ccccc2C(=Cc2ccccc2)c2ccccc21,29.4%
14,CCc1cccc(CC)c1NC(=O)c1sc2nc3c(cc2c1N)CCCC3,64.3%
15,C=C1CC[C@@H](C(=O)OC)Cc2nc(C)ccc21,99%
16,O=c1c2sc3ncc(Br)cc3c2ncn1-c1cccc(Cl)c1,61.9%
17,NC1=NN=C2N(N)C(=O)c3cnn(-c4ccccc4)c3N2c2nc(-c3ccccc3)cc(-c3ccccc3)c21,71.1%
18,CCN1CCN(C(=O)[C@]23CC[C@@H](C)[C@H](C)[C@H]2C2=CC[C@@H]4[C@@]5(C)C/C(=C/c6cccc(OC)c6OC)C(=O)C(C)(C)[C@@H]5CC[C@@]4(C)[C@]2(C)CC3)CC1,18.2%
19,Brc1ccc2c(c1)c(-c1nc(-c3c[nH]c4ncccc34)cs1)cn2CCCN1CCCCC1,45%
20,Cn1cc(-c2csc(-c3cn(CCN)c4ccc(F)cc34)n2)c2cccnc21,19%
